Assay results published in the supplement of paper PMC4206461.
A number with no mark means an inactive call.

These compounds were tested on Pseudomonas aeruginosa PA14 dppBCDF deletion mutant (assay: respiration area under curve with compound as sole nitrogen source, 24 h (OmniLog AUC (arbitrary units)); higher = more respiration / better utilisation as nitrogen source, active = 2000 or more; extreme values may be limits of the assay).
Method: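 Biolog Phenotype MicroArray plates PM6-PM8: each di/tripeptide is the sole nitrogen source. Tetrazolium reduction was read in the OmniLog every 15 min for 24 h at 37°C and summarised as area under the respiration curve (arbitrary units). Values below 2000 count as no respiration. Strain is the dipeptide ABC transporter deletion mutant.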

| SMILES | respiration area under curve |
| --- | --- |
| NCC(=O)N[C@@H](Cc1ccccc1)C(=O)O (plate: PM6) | 350 |
| C[C@H](N)C(=O)N[C@H](C(=O)O)[C@@H](C)O (plate: PM6) | 1650 |
| CC(C)C[C@H](NC(=O)[C@@H](C)N)C(=O)O (plate: PM8) | 0 |
| CC(C)[C@H](N)C(=O)N[C@@H](CC(N)=O)C(=O)O (plate: PM7) | 5280 (active) |
| N[C@@H](Cc1c[nH]c2ccccc12)C(=O)N[C@@H](Cc1c[nH]c2ccccc12)C(=O)O (plate: PM7) | 436 |
| C[C@H](NC(=O)[C@@H](N)CCCN=C(N)N)C(=O)O (plate: PM6) | 8890 (active) |
| C[C@H](N)C(=O)N[C@@H](CC(=O)O)C(=O)O (plate: PM8) | 2510 (active) |
| NC(=O)CC[C@H](NC(=O)[C@@H]1CCCN1)C(=O)O (plate: PM7) | 1860 |
| CSCC[C@H](N)C(=O)N[C@@H](CCC(=O)O)C(=O)O (plate: PM7) | 0 |
| NCC(=O)N1CCC[C@H]1C(=O)O (plate: PM6) | 0 |
| N[C@@H](Cc1ccc(O)cc1)C(=O)N[C@@H](Cc1ccccc1)C(=O)O (plate: PM7) | 3450 (active) |
| CC[C@H](C)[C@H](NC(=O)[C@@H](N)CC(C)C)C(=O)O (plate: PM6) | 3260 (active) |
| CSCC[C@H](N)C(=O)N[C@@H](Cc1c[nH]c2ccccc12)C(=O)O (plate: PM7) | 2520 (active) |
| CC(C)C[C@H](N)C(=O)NCC(=O)O (plate: PM6) | 4090 (active) |
| O=C(O)[C@H](Cc1ccc(O)cc1)NC(=O)[C@@H]1CCCN1 (plate: PM7) | 8430 (active) |
| CC(C)[C@H](N)C(=O)NCC(=O)O (plate: PM7) | 47.8 |
| C[C@@H](O)[C@H](N)C(=O)N[C@@H](CC(=O)O)C(=O)O (plate: PM8) | 0 |
| CC(C)C[C@H](N)C(=O)NCC(=O)NCC(=O)O (plate: PM8) | 5290 (active) |
| CSCCC(NC(=O)C(N)CC(C)C)C(=O)O (stereo not given) (plate: PM6) | 686 |
| NCC(=O)N[C@@H](Cc1ccc(O)cc1)C(=O)O (plate: PM6) | 216 |

| SMILES | respiration area under curve |
| --- | --- |
| N[C@@H](CCC(=O)O)C(=O)N[C@@H](CCC(=O)O)C(=O)O (plate: PM6) | 0 |
| CC(C)[C@H](N)C(=O)N[C@H](C(=O)O)C(C)C (plate: PM7) | 1580 |
| N[C@@H](CO)C(=O)NCC(=O)O (plate: PM7) | 1360 |
| CC[C@H](C)[C@H](N)C(=O)N[C@@H](Cc1c[nH]c2ccccc12)C(=O)O (plate: PM6) | 76.8 |
| CC(C)[C@H](NC(=O)[C@@H](N)CCCN=C(N)N)C(=O)O (plate: PM6) | 7970 (active) |
| CC(C)[C@H](NC(=O)[C@@H](N)Cc1c[nH]c2ccccc12)C(=O)O (plate: PM8) | 0 |
| CC[C@H](C)[C@H](N)C(=O)N[C@H](C(=O)O)C(C)C (plate: PM6) | 545 |
| CC(C)C[C@H](N)C(=O)N[C@H](C(=O)O)C(C)C (plate: PM7) | 9340 (active) |
| CC(C)C[C@H](N)C(=O)N[C@H](CC(C)C)C(=O)O (plate: PM8) | 0 |
| NC(N)=NCCC[C@H](N)C(=O)N[C@@H](CO)C(=O)O (plate: PM6) | 8440 (active) |
| C[C@H](N)C(=O)N[C@@H](CCC(=O)O)C(=O)O (plate: PM6) | 3750 (active) |
| CC(C)[C@H](NC(=O)CN)C(=O)O (plate: PM6) | 124 |
| N[C@@H](Cc1c[nH]c2ccccc12)C(=O)N[C@@H](CO)C(=O)O (plate: PM7) | 106 |
| CSCC[C@H](N)C(=O)N[C@@H](CCC(N)=O)C(=O)O (plate: PM7) | 3640 (active) |
| C[C@H](NC(=O)[C@@H](N)Cc1c[nH]c2ccccc12)C(=O)O (plate: PM7) | 744 |
| CC[C@H](C)[C@H](NC(=O)[C@@H](N)CCCN=C(N)N)C(=O)O (plate: PM6) | 8310 (active) |
| N[C@@H](Cc1c[nH]c2ccccc12)C(=O)NCC(=O)O (plate: PM7) | 6.75 |
| CC(C)[C@@H](NC(=O)CN)C(=O)O (plate: PM8) | 0 |
| N[C@@H](Cc1c[nH]c2ccccc12)C(=O)N[C@@H](CCC(=O)O)C(=O)O (plate: PM7) | 0 |
| NC(N)=NCCC[C@H](N)C(=O)N[C@@H](Cc1ccccc1)C(=O)O (plate: PM6) | 8100 (active) |
